# Screening results as filed in PubChem BioAssay.
# Most compounds without a hit are left out; they make up all but 4.7% or so of the library.
# EBI2 antag: blocks human EBI2 receptor beta-arrestin signaling; EBI2 beta-arrestin recruitment, luminescence, 7a,25-OHC stimulated; AID 651636; inhibition, % at 5 µM; P32249; 0.81% of 360,000 active; in the data active = inhibition above about 38%;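 note: enzyme fragment complementation signal reports receptor beta-arrestin coupling in cells; 0% = agonist plus DMSO wells and 100% = wells without agonist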
# Target sequence (P32249 whole entry, looked up, the tested form may be a part): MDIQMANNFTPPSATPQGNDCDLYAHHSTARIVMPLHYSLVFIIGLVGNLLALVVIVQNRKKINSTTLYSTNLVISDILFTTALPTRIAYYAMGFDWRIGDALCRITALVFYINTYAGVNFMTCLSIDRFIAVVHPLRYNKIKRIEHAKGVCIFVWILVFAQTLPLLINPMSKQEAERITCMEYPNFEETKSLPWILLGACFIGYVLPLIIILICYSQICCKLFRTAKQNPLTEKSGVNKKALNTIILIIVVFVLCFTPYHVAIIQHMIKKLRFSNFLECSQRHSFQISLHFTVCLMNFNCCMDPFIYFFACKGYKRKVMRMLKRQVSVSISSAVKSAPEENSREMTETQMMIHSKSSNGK
# TIM10 inh: TIM10 yeast growth inhibition. AID 463195. S. cerevisiae TIM10 strain growth, BacTiter-Glo luminescence, 24 h. 1.4% of 330,000 active. inhibition, % at 10 µM;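 active = inhibition of 40% or more at the single tested concentration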;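 note: wild-type TIM10 isogenic control strain grown at permissive 25 °C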
# tim23-1 inh: inhibits growth of tim23-1 mutant yeast; S. cerevisiae tim23-1 growth, BacTiter-Glo luminescence, 24 h; inhibition, % at 20 µM; 1.3% of 330,000 active; AID 463212;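 active = growth inhibition of the mutant yeast at or above 50%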;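 note: temperature-sensitive mutant grown at 25 °C; plate controls were DMSO-treated mutant yeast for no effect and medium wells lacking yeast for full effect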
# SKKanGAS inh: SKKanGAS growth inhibition; S. pyogenes SKKanGAS, kanamycin growth, BacTiter-Glo, 6 h; 1.3% of 300,000 active; AID 1662; inhibition, % at 7.5 µM;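 active = mean replicate score, as percent of positive control median, at least 50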;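 note: strain carries kanamycin resistance gene driven by streptokinase promoter and grows in 40 µg/ml kanamycin; loss of luminescence reflects streptokinase promoter inhibition or plain growth inhibition; 0% = median of DMSO wells and 100% = positive control at its reference dose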
# PfHsp90 set2: growth inhibition of yeast expressing Plasmodium Hsp90. inhibition, % at 9.4 µM. 0.32% of 310,000 active. S. cerevisiae expressing PfHsp90, BacTiter-Glo ATP, 48 h; yeast lacking PDR1 and PDR3 efflux regulators;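 active = every replicate shows inhibition above about 80%, whatever the replicate mean, limit read from the data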;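 note: 0% = DMSO neutral controls and 100% = 20 µM radicicol positive controls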
# tim10-1 inh: tim10-1 yeast growth inhibition | S. cerevisiae tim10-1 ts strain growth, BacTiter-Glo, 24 h | inhibition, % at 20 µM | 2.2% of 330,000 active;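 active = inhibition of at least 40%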;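 note: mutant grown at 25 °C; 0% = DMSO wells with yeast and 100% = wells holding no yeast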
# tim10-1 confirm: confirmation of tim10-1 mutant yeast growth inhibitors; S. cerevisiae tim10-1 ts strain growth, BacTiter-Glo, 24 h; shares compounds with tim10-1 inh; 56% of 7,400 active; inhibition, % at 20 µM;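 active = inhibition of yeast growth at or above a set limit in either of two repeat tests at 20 µM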;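 note: tim10-1 mutant grown at permissive 25 °C to find synthetic lethal compounds; 0% = DMSO yeast wells and 100% = medium wells without yeast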
# TIM10 conf: confirmation of TIM10 yeast growth inhibitors. S. cerevisiae tim10 strain growth, BacTiter-Glo luminescence, 24 h. shares compounds with TIM10 inh. 63% of 4,600 active. inhibition, % at 10 µM. AID 463215;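 active = inhibition of yeast growth at or above a set limit in either of two replicates at 10 µM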;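 note: this counterscreen used the strain with wild-type TIM10; 0% = yeast with DMSO and 100% = medium wells lacking yeast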
# tim23-1 conf: tim23-1 yeast growth inhibition, confirmed | shares compounds with tim23-1 inh | S. cerevisiae tim23-1 growth, BacTiter-Glo luminescence, 24 h | inhibition, % at 20 µM | 83% of 4,400 active;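 active = inhibition above about 39% in either of two replicate wells at 20 µM, limit read from the data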;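 note: temperature-sensitive tim23-1 mutant grown at 25 °C; 0% = DMSO wells with yeast and 100% = medium wells without yeast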
# * hit, by the source's call; x = no result given.
SMILES,EBI2 antag,TIM10 inh,tim23-1 inh,SKKanGAS inh,PfHsp90 set2,tim10-1 inh,tim10-1 confirm,TIM10 conf,tim23-1 conf
CCNc1sc(C(=O)c2cccs2)c(N)c1-c1nc2ccccc2s1,-8,45*,72*,25,-21,53*,31,36*,-6
CC(Cc1cccs1)NC(=O)Nc1ccc(Cl)c(Cl)c1 (configuration not stated),-3,59*,52*,28,-10,47*,52*,62*,54*
CSc1cccc(NC(=O)/C=C/c2ccccc2)c1,32,40,44,-6,12,30,x,16,x
CC(Nc1ccc(Cl)cc1)c1cc(Cl)ccc1O (configuration not stated),4,29,64*,2,3,66*,58*,x,52*
O=C(CCC(=O)c1cccs1)NCc1ccccc1Cl,4,-7,4,x,x,-3,x,x,x
COC(CNC(=O)c1ccc2c(c1)ncn2C1CCCCCC1)OC,5,-13,10,-2,20,3,x,x,x
COc1ccc(C(=S)N2CCOCC2)cc1OC(=O)c1ccc([N+](=O)[O-])cc1[N+](=O)[O-],4,71*,58*,4,2,60*,74*,68*,68*
O=C(NN1CCCCC1)c1ccc(COc2ccc(Cl)cc2)cc1,3,-6,-8,0,7,-8,x,x,x
COc1ccc(C(=O)c2coc(-c3ccccc3C(=O)O)c2C(=O)O)cc1,-11,-7,-6,-2,-15,5,x,x,x
C/C(=N\NC(=S)Nc1cccc(C)c1)c1ccccc1,26,60*,51*,22,-16,51*,50*,-23,52*
CCCn1c(=O)c(C(=O)NNC(=O)c2ccccc2[N+](=O)[O-])c(O)c2ccccc21,-17,17,34,17,x,13,x,x,x
Cc1ccc(C(=O)O/N=C(\N)Cc2cccs2)cc1[N+](=O)[O-],-12,83*,88*,-5,-26,43*,67*,85*,83*
NC(=S)N/N=C/c1ccc(-c2cc(Cl)ccc2Cl)o1,-1,45*,54*,-2,-106,44*,18,39*,62*
CCN1CCN(CCCNC(=O)c2cc3cc4ccc(OC)cc4nc3o2)CC1,8,11,39,4,-33,16,x,x,x
Cc1ccc(C(=O)Oc2cc(N)n(S(=O)(=O)c3ccc(C)cc3)n2)cc1,9,14,35,5,17,38,x,x,x
Cc1cc2n(n1)SC(Nc1cc(Cl)ccc1Cl)N2 (configuration not stated),2,48*,55*,-9,-9,47*,35*,45*,37*
Cc1ccccc1NC(=O)COC(=O)CN1C(=O)NC(C)(C)C1=O,-1,-4,12,-4,39,11,x,x,x
CCOC(=O)c1nnc(-c2cccs2)nc1Oc1ccc(Cl)cc1,-4,19,49,2,-2,27,x,x,x
COc1ccc(NC(=O)COC(=O)CNC(=O)c2cccs2)cc1Cl,-22,6,6,x,-2,-7,x,x,x
Cc1ccc(CNC(=O)c2nnn(CC(=O)Nc3cc(C)cc(C)c3)c2N)cc1,-1,-11,-3,-1,0,8,x,x,x
O=C(COC(=O)CCN1C(=O)/C(=C\C=C\c2ccccc2)SC1=S)Nc1ccc(Br)cc1,-1,43*,54*,3,0,49*,40*,51*,74*
CC1(C)COC(/C=C/c2cccc([N+](=O)[O-])c2)=N1,3,47*,59*,7,1,60*,43*,46*,40*
O=C(CCc1ccccc1)OCC(=O)c1ccc(Br)cc1,-7,4,4,-5,-15,24,x,x,x
CC(C)CC(N)c1csc(Nc2cnccn2)n1 (configuration not stated),-5,x,x,x,x,x,x,x,x
